Data: the supplement of paper PMC12494721
Where a name gives a salt, the structure may show the parent alone.

How the values were obtained:
Settings in all cases: incubation time: 27 h, anaerobic, 37 °C;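 for the amine columns active = adjusted P below 0.05 in both replicates with a change the same way and a mean fold change under 0.8 or over 1.25; inactive = the rest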
[1] = tested on: Clostridium sporogenes DSM 1664; test: growth (OD595) fold change vs plate DMSO controls (fold change (ratio)); higher = more growth
In short: (§1)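 The measure reported is growth, taken as fold change against the median of DMSO controls on the same plate. Anaerobic mGAM cultures in 96-well plates (27 h, 37 °C) were read at 595 nm, blank-subtracted, corrected for compound background using 20 µM compound solutions in water, and multiplied by a calibration factor of 5 to give OD. Any fold change above 1.5 became NA, and 2 biological replicates were averaged.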

Escherichia coli IAI1 [2] = test: as above
In short: as §1

[3] = tested on: Klebsiella aerogenes DSM 30053; test: as above
In short: as §1

[4] = tested on: Ruminococcus gnavus DSM 108212; test: as above
In short: as §1

[5] = tested on: Klebsiella aerogenes DSM 30053; test: fold change of Histamine concentration vs plate DMSO controls (fold change (ratio)); higher = more amine produced, active = hit call of the paper (significant change in both replicates, either direction)
In short: (§2)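 Anaerobic mGAM cultures of four gut bacterial strains were grown at 37 °C for 27 h in 80 µL wells, starting at OD 0.1 before 1:1 dilution. Compounds were at 20 µM final (sweeteners 50 µM). Whole cultures were extracted with cold acetonitrile/methanol containing 0.1% formic acid and centrifuged. Amines were quantified by LC–triple-quadrupole MS (dynamic MRM) against external calibration curves and drift-corrected within batch. Each value is the fold change versus plate DMSO controls, averaged over 2 biological replicates.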

[6] = tested on: Clostridium sporogenes DSM 1664; test: fold change of Tryptamine concentration vs plate DMSO controls (fold change (ratio)); higher = more amine produced, active = hit call of the paper (significant change in both replicates, either direction)
In short: as §2

[7] = tested on: Ruminococcus gnavus DSM 108212; test: as above
In short: as §2

Escherichia coli IAI1 [8] = test: fold change of Putrescine concentration vs plate DMSO controls (fold change (ratio)); higher = more amine produced, active = hit call of the paper (significant change in both replicates, either direction)
In short: as §2

[9] = tested on: Klebsiella aerogenes DSM 30053; test: as above
In short: as §2

Escherichia coli IAI1 [10] = test: fold change of Cadaverine concentration vs plate DMSO controls (fold change (ratio)); higher = more amine produced, active = hit call of the paper (significant change in both replicates, either direction)
In short: as §2

[11] = tested on: Klebsiella aerogenes DSM 30053; test: as above
In short: as §2

[12] = tested on: Ruminococcus gnavus DSM 108212; test: fold change of 2-Phenylethylamine concentration vs plate DMSO controls (fold change (ratio)); higher = more amine produced, active = hit call of the paper (significant change in both replicates, either direction)
In short: as §2

Compound | growth [1] | growth (Escherichia coli IAI1 [2]) | growth [3] | growth [4] | fold change of Histamine concentration [5] | fold change of Tryptamine concentration [6] | fold change of Tryptamine concentration [7] | fold change of Putrescine concentration (Escherichia coli IAI1 [8]) | fold change of Putrescine concentration [9] | fold change of Cadaverine concentration (Escherichia coli IAI1 [10]) | fold change of Cadaverine concentration [11] | fold change of 2-Phenylethylamine concentration [12]
Cn1c(=O)c2c(ncn2CC(=O)O)n(C)c1=O [Acefylline] (20 µM) | 0.895 | 0.94 | 1.02 | 1.06 | 0.964 (inactive) | 0.971 (inactive) | 0.936 (inactive) | 0.93 (inactive) | 0.995 (inactive) | 1.01 (inactive) | 0.999 (inactive) | 0.886 (inactive)
Nc1nc(N)nc(-c2cc(Cl)ccc2Cl)n1 [Irsogladine maleate] (20 µM) | 1.07 | 1.02 | 0.961 | 1.02 | 0.989 (inactive) | 0.978 (inactive) | 0.959 (inactive) | 1.04 (inactive) | 0.998 (inactive) | 1.06 (inactive) | 0.997 (inactive) | 0.921 (inactive)
N#Cc1ccc(C(c2ccc(C#N)cc2)n2cncn2)cc1 [Letrozole] (20 µM) | 1.05 | 1.02 | 0.996 | 1.12 | 1.07 (inactive) | 0.988 (inactive) | 1.01 (inactive) | 1.03 (inactive) | 1.01 (inactive) | 0.964 (inactive) | 0.992 (inactive) | 1.02 (inactive)
OC(CCCN1CCCCC1)(c1ccccc1)c1ccccc1 [Diphenidol hydrochloride] (20 µM) | 1.03 | 1.08 | 1.01 | 1.26 | 1.06 (inactive) | 1.03 (inactive) | 0.963 (inactive) | 1.05 (inactive) | 1.02 (inactive) | 0.932 (inactive) | 0.981 (inactive) | 0.92 (inactive)
CCN1CCN(Cc2ccc(Nc3ncc(F)c(-c4cc(F)c5nc(C)n(C(C)C)c5c4)n3)nc2)CC1 [Abemaciclib] (20 µM) | 0.975 | 1 | 1.04 | 1.19 | 1.02 (inactive) | 1 (inactive) | 1 (inactive) | 0.983 (inactive) | 1.01 (inactive) | 1.03 (inactive) | 0.993 (inactive) | 1.02 (inactive)
CN(C)CCCN1c2ccccc2[S+]([O-])c2ccc(Cl)cc21 (stereo not drawn) [Chlorpromazine Sulfoxide] (20 µM) | 0.948 | 0.996 | 0.985 | 1.03 | 1.04 (inactive) | 1.06 (inactive) | 1.04 (inactive) | 0.993 (inactive) | 0.996 (inactive) | 1.01 (inactive) | 0.977 (inactive) | 1.1 (inactive)
CC(C)Oc1ccc2c(=O)c(-c3ccccc3)coc2c1 [Ipriflavone] (20 µM) | 0.986 | 1.01 | 0.992 | 1.03 | 1 (inactive) | 1.01 (inactive) | 1.04 (inactive) | 0.98 (inactive) | 1.02 (inactive) | 1.04 (inactive) | 0.989 (inactive) | 1.02 (inactive)
CS(=O)(=O)c1ccc([C@@H](O)[C@@H](CO)NC(=O)C(Cl)Cl)cc1 [Thiamphenicol] (20 µM) | 0.937 | 0.551 | 0.468 | 0.18 | 0.0658 (active) | 0.738 (active) | 0.141 (active) | 0.321 (active) | 0.426 (active) | 1.17 (inactive) | 0.957 (inactive) | 0.145 (active)
CC(=O)/N=c1/sc(S(N)(=O)=O)nn1C [Methazolamide] (20 µM) | 1.08 | 1.07 | 1.01 | 0.848 | 0.962 (inactive) | 1.02 (inactive) | 1.07 (inactive) | 0.979 (inactive) | 0.981 (inactive) | 0.958 (inactive) | 0.996 (inactive) | 1.12 (inactive)
NCCCC[C@H](N[C@@H](CCc1ccccc1)C(=O)O)C(=O)N1CCC[C@H]1C(=O)O [Lisinopril] (20 µM) | 1.04 | 1.03 | 1.14 | 0.922 | 0.911 (inactive) | 0.958 (inactive) | 0.981 (inactive) | 0.998 (inactive) | 0.988 (inactive) | 1.04 (inactive) | 1.02 (inactive) | 0.943 (inactive)
Nc1nc(=O)c2c([nH]1)NC[C@@H](CNc1ccc(C(=O)N[C@@H](CCC(=O)O)C(=O)O)cc1)N2C=O [Folinic acid calcium salt] (20 µM) | 0.975 | 0.979 | 0.993 | 0.963 | 0.976 (inactive) | 1.02 (inactive) | 0.944 (inactive) | 1.05 (inactive) | 0.998 (inactive) | 0.962 (inactive) | 0.999 (inactive) | 0.882 (inactive)
CN1CCN(C2Cc3ccccc3Sc3ccc(Cl)cc32)CC1 (stereo not drawn) [Octoclothepin maleate salt] (20 µM) | 0.962 | 0.98 | 0.941 | 0.931 | 1.01 (inactive) | 1.05 (inactive) | 0.848 (inactive) | 1.06 (inactive) | 1 (inactive) | 1.1 (inactive) | 0.99 (inactive) | 0.992 (inactive)
CC(=O)[C@H]1CC[C@H]2[C@@H]3C=CC4=CC(=O)CC[C@@]4(C)[C@@H]3CC[C@]12C [Dydrogesterone] (20 µM) | 1.08 | 0.983 | 0.99 | 0.994 | 1.03 (inactive) | 0.933 (inactive) | 0.978 (inactive) | 0.911 (inactive) | 1.01 (inactive) | 1.04 (inactive) | 0.983 (inactive) | 1 (inactive)
CCN1CCCC1CNC(=O)c1cc(S(=O)(=O)CC)c(N)cc1OC (stereo not drawn) [Amisulpride] (20 µM) | 1.16 | 0.998 | 1 | 1.31 | 1.01 (inactive) | 1.01 (inactive) | 1.04 (inactive) | 1.01 (inactive) | 0.999 (inactive) | 0.987 (inactive) | 0.999 (inactive) | 1.05 (inactive)
CCCCC1=NC2(CCCC2)C(=O)N1Cc1ccc(-c2ccccc2-c2nnn[nH]2)cc1 [Irbesartan] (20 µM) | 1.11 | 1.03 | 1.01 | 1.21 | 1.05 (inactive) | 0.968 (inactive) | 0.947 (inactive) | 1.02 (inactive) | 1.01 (inactive) | 1.01 (inactive) | 0.995 (inactive) | 0.929 (inactive)
COc1cc(C(=O)N2CCOCC2)cc(OC)c1OC [Trimetozine] (20 µM) | 0.932 | 0.972 | 0.986 | 1.05 | 0.989 (inactive) | 1.05 (inactive) | 1.04 (inactive) | 1.12 (inactive) | 0.998 (inactive) | 0.99 (inactive) | 1 (inactive) | 1.04 (inactive)
CC(C)(C)NCC(O)COc1cccc2c1CCC(=O)N2 (stereo not drawn) [Carteolol hydrochloride] (20 µM) | 0.96 | 1.01 | 0.997 | 0.895 | 0.987 (inactive) | 0.985 (inactive) | 1.01 (inactive) | 1.01 (inactive) | 0.982 (inactive) | 1 (inactive) | 0.996 (inactive) | 0.982 (inactive)
CCS(=O)(=O)CCn1c([N+](=O)[O-])cnc1C [Tinidazole] (20 µM) | 0 | 0.988 | 0.99 | 0.176 | 0.852 (inactive) | 0.0351 (active) | 0.0414 (active) | 1.01 (inactive) | 0.977 (inactive) | 1.04 (inactive) | 0.993 (inactive) | 0.0315 (active)
COc1ccc2[nH]c([S+]([O-])Cc3ncc(C)c(OC)c3C)nc2n1 (stereo not drawn) [Tenatoprazole] (20 µM) | 1 | 1.06 | 1.04 | 1.14 | 0.985 (inactive) | 1.03 (inactive) | 1.01 (inactive) | 1.06 (inactive) | 0.996 (inactive) | 0.977 (inactive) | 0.995 (inactive) | 1.01 (inactive)
CCCCCCCCCCCCCCCC[N+](C)(C)CCN(Cc1ccc(OC)cc1)c1ncccn1 [Thonzonium bromide] (20 µM) | 0.856 | 1.04 | 1.02 | 1 | 1.04 (inactive) | 0.673 (active) | 0.742 (active) | 1.06 (inactive) | 1 (inactive) | 0.984 (inactive) | 0.995 (inactive) | 0.782 (inactive)
COc1cc(-c2ccc(=O)[nH]n2)ccc1OC(F)F [Zardaverine] (20 µM) | 1.12 | 0.946 | 1.09 | 0.984 | 0.932 (inactive) | 0.971 (inactive) | 0.994 (inactive) | 0.953 (inactive) | 0.987 (inactive) | 1.01 (inactive) | 0.997 (inactive) | 0.952 (inactive)
O=P(O)(O)C(Cl)(Cl)P(=O)(O)O [Clodronate disodium] (20 µM) | 0.99 | 1.03 | 1.02 | 1.09 | 1.02 (inactive) | 0.973 (inactive) | 0.999 (inactive) | 1.02 (inactive) | 1.02 (inactive) | 1.03 (inactive) | 1 (inactive) | 0.981 (inactive)
Nc1nc2c(ncn2COC(CO)CO)c(=O)[nH]1 [Ganciclovir] (20 µM) | 0.925 | 0.989 | 0.946 | 1.07 | 1.04 (inactive) | 1.06 (inactive) | 0.974 (inactive) | 1.02 (inactive) | 1.02 (inactive) | 1.03 (inactive) | 0.999 (inactive) | 0.954 (inactive)
CCN(CC)CCOC(=O)C1(c2ccc([N+](=O)[O-])cc2)CCCC1 [Nitrocaramiphen hydrochloride] (20 µM) | 0.793 | 1.07 | 0.995 | 1.02 | 1.03 (inactive) | 0.949 (inactive) | 1.04 (inactive) | 1.03 (inactive) | 0.982 (inactive) | 1.03 (inactive) | 0.98 (inactive) | 0.995 (inactive)
